Assay outcomes: PubChem, several laboratories
tim10-1 inh: inhibits growth of tim10-1 mutant yeast. S. cerevisiae tim10-1 ts strain growth, BacTiter-Glo, 24 h. inhibition, % at 20 µM. hit rate 2.2% among 330,000;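 active means inhibition of at least 40%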;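 further: mutant grown at 25 °C; 0% = DMSO wells with yeast and 100% = wells holding no yeast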
V-ATPase pH: alters yeast V-ATPase proton transport; hit rate 0.37% among 350,000; S. cerevisiae, pHLuorin cytosolic pH fluorescence; response, % at 10 µM; in the data active means response mostly above about 7.3%, no sharp cut-off; inactive means mostly below about 5.4%; further: actives read high
PfHsp90 set2: growth inhibition of yeast expressing Plasmodium Hsp90 | S. cerevisiae expressing PfHsp90, BacTiter-Glo ATP, 48 h; yeast lacking PDR1 and PDR3 efflux regulators | inhibition, % at 9.4 µM | hit rate 0.32% among 310,000;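 active means every replicate shows inhibition above about 80%, whatever the replicate mean, limit read from the data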;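 further: 0% = DMSO neutral controls and 100% = 20 µM radicicol positive controls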
TIM10 inh: inhibits growth of TIM10 yeast strain; inhibition, % at 10 µM; S. cerevisiae TIM10 strain growth, BacTiter-Glo luminescence, 24 h; AID 463195; hit rate 1.4% among 330,000;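 active means inhibition of 40% or more at the single tested concentration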;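 further: wild-type TIM10 isogenic control strain grown at permissive 25 °C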
tim23-1 inh: growth inhibitors of tim23-1 mutant yeast; S. cerevisiae tim23-1 growth, BacTiter-Glo luminescence, 24 h; inhibition, % at 20 µM; hit rate 1.3% among 330,000; AID 463212;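 active means growth inhibition of the mutant yeast at or above 50%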;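 further: temperature-sensitive mutant grown at 25 °C; plate controls were DMSO-treated mutant yeast for no effect and medium wells lacking yeast for full effect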
SKKanGAS inh: inhibitors of SKKanGAS S. pyogenes growth in kanamycin (SK-promoter or general growth effect). inhibition, % at 7.5 µM. hit rate 1.3% among 300,000. AID 1662. BacTiter-Glo, 6 h;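 active means mean replicate score, as percent of positive control median, at least 50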;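 further: strain carries kanamycin resistance gene driven by streptokinase promoter and grows in 40 µg/ml kanamycin; loss of luminescence reflects streptokinase promoter inhibition or plain growth inhibition; 0% = median of DMSO wells and 100% = positive control at its reference dose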
* = called active by the depositor. This is a sample that favours compounds with a hit; in the whole collection about 4.6% have one here.

What do the screens show for `O=[N+]([O-])c1ccc(Nc2nc(NCCO)nc(N3CCCC3)n2)cc1`?
tim10-1 inh: 36.8; V-ATPase pH: 1.3; PfHsp90 set2: 8.0; TIM10 inh: 6.3; tim23-1 inh: 7.5; SKKanGAS inh: 97.5*

How did CCc1ccccc1NC(=O)NC1CCCCCCC1 do in these assays?
tim10-1 inh: 15.5; V-ATPase pH: -2.5; PfHsp90 set2: -4.7; TIM10 inh: 16.6; tim23-1 inh: 27.3

How did Cc1cccc(C(=O)NC(=S)NNC(=O)c2ccccc2Cl)c1 do in these assays?
tim10-1 inh: 37.7; V-ATPase pH: -2.4; PfHsp90 set2: 19.5; TIM10 inh: 12.8; tim23-1 inh: 17.5; SKKanGAS inh: 85.7*

What do the screens show for `CCN(CC(=O)NC(C)(C)C)Cc1nc2c(Br)cc(Br)cc2c(=O)[nH]1`?
tim10-1 inh: 19.5; V-ATPase pH: -5.0; PfHsp90 set2: 6.0; TIM10 inh: 2.7; tim23-1 inh: 24.0; SKKanGAS inh: 51.0*

Results for O=C(N/N=C/c1c(O)n(-c2ccccc2Cl)c(=O)c2ccccc12)c1cccnc1 ?
V-ATPase pH: -2.7; PfHsp90 set2: -14.5; SKKanGAS inh: 71.4*

How did Cc1ccc(NC(=O)c2nc(S(=O)(=O)Cc3ccccc3)ncc2Cl)cc1 do in these assays?
tim10-1 inh: -113.8; V-ATPase pH: 1.2; PfHsp90 set2: 103.8*; TIM10 inh: -59.2; tim23-1 inh: 49.9; SKKanGAS inh: 15.2

Results for Cc1cccc(OCCn2c(NC(=O)c3ccco3)nc3ccccc32)c1 ?
tim10-1 inh: 25.7; V-ATPase pH: 0.2; PfHsp90 set2: -12.9; TIM10 inh: 33.5; tim23-1 inh: 38.5; SKKanGAS inh: 62.0*

What do the screens show for `COc1ccc(C(=O)/C=C/c2ccc(N(C)C)cc2)c(OC)c1`?
tim10-1 inh: -55.2; V-ATPase pH: -1.4; PfHsp90 set2: -2.7; TIM10 inh: -2.1; tim23-1 inh: -9.8; SKKanGAS inh: -8.7

How did O=C(NC(=S)Nc1cccc(Cl)c1N1CCCCC1)c1ccc2c(c1)OCCO2 do in these assays?
tim10-1 inh: 13.1; V-ATPase pH: 1.6; PfHsp90 set2: -23.2; TIM10 inh: 13.5; tim23-1 inh: 35.3; SKKanGAS inh: 61.0*

What do the screens show for `O=c1c2cc(F)ccc2[nH]c(=S)n1Cc1ccc(F)cc1`?
tim10-1 inh: -2.4; V-ATPase pH: -4.2; PfHsp90 set2: -31.9; TIM10 inh: 14.5; tim23-1 inh: 2.2; SKKanGAS inh: 3.1

What do the screens show for `Cc1ccc(S(=O)(=O)N(C)CC(=O)Nc2nc3ccccc3s2)cc1`?
tim10-1 inh: 6.4; V-ATPase pH: -4.0; PfHsp90 set2: -24.2; TIM10 inh: 5.1; tim23-1 inh: 23.9; SKKanGAS inh: 10.0

Results for Cc1nn(Cc2ccccc2Cl)c2sc(C(=O)Nc3ccccc3N3CCOCC3)cc12 ?
tim10-1 inh: 17.9; V-ATPase pH: 4.9; PfHsp90 set2: 6.0; TIM10 inh: 21.9; tim23-1 inh: 3.8; SKKanGAS inh: 60.2*

How did COc1ccc(CNC(=O)c2cccc(-c3ccc(C)c4ccccc34)n2)cc1 do in these assays?
tim10-1 inh: 22.4; V-ATPase pH: 0.2; PfHsp90 set2: -59.2; TIM10 inh: 1.3; tim23-1 inh: -14.3; SKKanGAS inh: 11.1

What do the screens show for `Cc1ccc(NC(=O)CCC(=O)c2cccs2)c(O)c1`?
tim10-1 inh: 3.8; V-ATPase pH: 1.8; PfHsp90 set2: -9.9; TIM10 inh: 10.8; tim23-1 inh: 17.6; SKKanGAS inh: 4.6

What do the screens show for `C/C(=N\NC(=O)Cc1ccccc1)c1ccc(Br)s1`?
tim10-1 inh: 5.4; V-ATPase pH: -2.1; PfHsp90 set2: 10.2; TIM10 inh: -0.9; tim23-1 inh: 3.0; SKKanGAS inh: -4.9

How did O=C(COC(=O)c1ccccc1)NC1CCCC1 do in these assays?
tim10-1 inh: 3.2; V-ATPase pH: 263.2*; PfHsp90 set2: 17.2; TIM10 inh: -14.6; tim23-1 inh: -6.8; SKKanGAS inh: -2.8

What do the screens show for `CC1=CC2C(C(O)CC3(C)C2CC(C)C32OCOC23COCO3)C2(C)C/C(=C\O)C(=O)C=C12` (stereo not drawn)?
V-ATPase pH: 3.0; PfHsp90 set2: 110.4*

How did Cc1ccc(NC(=O)c2ccc(C#CC3(O)CCCCC3)cc2)cc1C do in these assays?
tim10-1 inh: 14.0; V-ATPase pH: 3.2; TIM10 inh: 1.7; tim23-1 inh: 3.1; SKKanGAS inh: 50.5*

How did Nc1nnc(SCCOc2ccc(Br)cc2)s1 do in these assays?
tim10-1 inh: 21.0; V-ATPase pH: 4.5; PfHsp90 set2: 2.2; TIM10 inh: 11.7; tim23-1 inh: -12.8; SKKanGAS inh: -7.9

Results for O=c1c(C(c2ccccc2)c2c(O)sc3ccccc3c2=O)c(O)sc2ccccc12 ?
tim10-1 inh: -217.1; V-ATPase pH: 0.6; TIM10 inh: -6.1; tim23-1 inh: 30.9; SKKanGAS inh: 97.0*

Results for O=c1c2c(nc3c(-c4ccc(Cl)cc4)c[nH]n13)CCCC2 ?
tim10-1 inh: 21.5; V-ATPase pH: -1.9; PfHsp90 set2: -2.6; TIM10 inh: 20.6; tim23-1 inh: 6.7; SKKanGAS inh: 71.0*

What do the screens show for `O=C(c1ccc2c(c1)OCO2)N1CCN(S(=O)(=O)c2ccc(Cl)cc2)CC1`?
tim10-1 inh: 18.3; V-ATPase pH: 2.3; PfHsp90 set2: -16.9; TIM10 inh: -4.9; tim23-1 inh: 24.7; SKKanGAS inh: -1.2

What do the screens show for `COc1ccc(OC)c(CN2CCN(C(=O)c3ccc(S(=O)(=O)Nc4ccccc4F)cc3)CC2)c1`?
tim10-1 inh: 0.2; V-ATPase pH: 1.0; PfHsp90 set2: -12.6; TIM10 inh: 13.7; tim23-1 inh: 3.0

How did O=C(Oc1ccc2c(c1)OCO2)C12CC3CC(CC(C3)C1)C2 do in these assays?
tim10-1 inh: 13.9; V-ATPase pH: -1.7; PfHsp90 set2: 7.2; TIM10 inh: 7.2; tim23-1 inh: 32.3; SKKanGAS inh: 7.3

How did COc1ccc(NS(=O)(=O)c2ccc(Br)cc2)cn1 do in these assays?
tim10-1 inh: 17.8; V-ATPase pH: 0.8; PfHsp90 set2: -74.9; TIM10 inh: 3.1; tim23-1 inh: 25.7; SKKanGAS inh: 0.2

What do the screens show for `Cc1cc(C)c(C(=O)C2OC(=O)C(C)(C)C(=O)C2(C)C)c(C)c1` (stereo not drawn)?
tim10-1 inh: 35.0; V-ATPase pH: 0.3; TIM10 inh: 16.0; tim23-1 inh: 34.5; SKKanGAS inh: -6.1

What do the screens show for `CN1CCN(C(=O)C23CC4CC(C2)CC(c2ccccc2)(C4)C3)CC1`?
tim10-1 inh: -0.1; V-ATPase pH: 0.8; PfHsp90 set2: 11.4; TIM10 inh: -0.8; tim23-1 inh: 6.5; SKKanGAS inh: -7.3

Results for O=C(Nc1nnc(SCc2ccc(F)cc2)s1)c1ccc2c(c1)C(=O)N(c1ccccc1Cl)C2=O ?
tim10-1 inh: 6.2; V-ATPase pH: -1.7; PfHsp90 set2: -1.4; TIM10 inh: 0.7; tim23-1 inh: -2.8; SKKanGAS inh: 54.2*

Results for CC1(C(=O)NC(=S)NNC(=O)c2ccncc2)CCCCC1 ?
tim10-1 inh: 22.4; V-ATPase pH: 1.0; PfHsp90 set2: 22.2; TIM10 inh: 13.8; tim23-1 inh: 12.5; SKKanGAS inh: 54.5*
